Source: PubChem BioAssay (National Center for Advancing Translational Sciences (NCATS))
The list is not random: actives were taken first. Their share in the collection is about 19%.
MCF10A rerep – induces DNA re-replication in MCF 10a normal breast cells; MCF 10A DNA re-replication, Hoechst nuclear intensity, 48 h; Potency, µM (top dose mostly 46.1 µM), without a hit: at the top dose activity, positive = re-replication, most hits filed as activators; 350,000 tested, 2.9% active; also: potency is read from the fitted curve at half-maximal effect; % of control where 0% means no effect; nearly all actives have a fitted effect of over 50% in size
Chronic BCR inh – inhibitors of chronic active B-cell receptor signaling; ABC-DLBCL IkBa-CBG/CBR reporter, luminescence ratio, 4 h; Potency, µM (series often up to 46.1 µM), for inactives: at the top dose activity change, negative = inhibition, actives largely listed as inhibitors; 340,000 tested, 0.05% active; AID 493014; active = well fitted inhibition curve with a large enough effect in the signal ratio, with a control signal flat, not every such curve was filed as active; inconclusive = small, poorly fitted or top-dose-only effect, or effect the other way, or a change in a side signal; the % refers to the signal ratio;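 also: potency is read from the fitted curve at half-maximal effect; plate controls were basal doxycycline-induced cells for no effect and cells given 10 µM MG132 for full effect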
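Concentration-response series (up to 46 uM) were applied to TMD8 dual-reporter cells for 4 h at 37C with doxycycline. Green/red ratio, after filter-overlap correction, defined %Activity; red signal alone was normalised to basal cells and zero luminescence.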
TDP1 cell CPT – growth inhibition of DT40 Tdp1-/-;hTDP1 cells with camptothecin (screen for TDP1 inhibitors). chicken DT40 Tdp1-/-;hTDP1 cells + 20 nM CPT, ATP luminescence, 48 h. 420,000 tested, 12% active. Potency, µM (titrated, usually from 46.2 µM), for the others: top-dose activity change, negative = growth inhibition, usual class: inhibitors; also: potency is read from the fitted curve at half-maximal effect; % is scaled to controls: 0 for no effect and ±100 for the full control effect; nearly all actives have a fitted effect of over 55% in size
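Chicken DT40 Tdp1-/- cells stably complemented with human TDP1 were seeded at 400 cells/well in medium containing 20 nM camptothecin, exposed to pin-transferred compounds, and grown at 37 °C for at least 48 hr. Viability was read as ATP luminescence.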
IL-1B inflam inh – inflammasome signaling inhibition, IL-1 beta readout | THP-1 LPS/ATP IL-1B secretion, AlphaLISA, 16 h; active compounds read low | activity change, % at 57.5 µM | 360,000 tested, 4.7% active | AID 743279; in the data active = activity change below about -50%; inconclusive = mostly about -30% to -49%; also: % is scaled to controls: 0 for no effect and ±100 for the full control effect
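THP-1 cells pretreated 1 hr with compounds (up to 57.5 uM final), then stimulated with LPS (250 ng/mL final) plus ATP (1.25 mM final); secreted IL-1B measured by AlphaLISA after 16 hr, decreased signal indicating inhibition.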
DT40 TDP1 no CPT – qHTS for Inhibitors of human tyrosyl-DNA phosphodiesterase 1 (TDP1): qHTS in cells in absence of CPT; AID 686978, 2013; Potency, µM (titrated, usually from 46.2 µM), for the others: top-dose activity change, negative = growth inhibition, usual class: inhibitors; DT40 Tdp1-/- hTDP1 cells, no CPT, ATP luminescence, 48 h; 420,000 tested, 15% active; also: potency is read from the fitted curve at half-maximal effect; % is scaled to controls: 0 for no effect and ±100 for the full control effect; nearly all actives have a fitted effect of over 55% in size
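Readout: luminescence from CellTiter-Glo after 30 min in the dark at RT. Cells: DT40 Tdp1-/- with stable hTDP1, 400/well. Exposure: compounds alone, ≥48 hr, 37 °C.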
SW480 rereplic – induces DNA re-replication in SW480 colon adenocarcinoma cells | AID 624297 | SW480 DNA re-replication, Hoechst DNA content imaging, 48 h | 340,000 tested, 1.8% active | Potency, µM (series often up to 46.1 µM), inactives show top-dose re-replication activation, usual class: activators; also: potency is read from the fitted curve at half-maximal effect; % of control where 0% means no effect; nearly all actives have a fitted effect of over 55% in size
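SW480 cells exposed to compounds for 48 hr at 37 C, 5% CO2, then Hoechst-stained 40 min. Nuclear DNA content imaged by fluorescence scanning (405 nm excitation, 500-530 nm emission); re-replication scored as increased high-intensity nuclei.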
* hit, by the source's call. Unless noted, calls follow the shape of the dose curve; as a rule, active = well fitted curve in the direction sought with a large enough effect; inconclusive = small, poorly fitted or top-dose-only effect, or another doubt; inactive = no such curve, though single readings can be large; an effect the other way counts as inactive or inconclusive.

Screening CC(=O)N1CCC2(CCCN(c3cccc(-c4ccccc4)c3)C2)CC1 returned TDP1 cell CPT 16µM* and DT40 TDP1 no CPT inconclusive.
Screening COc1ccc(NC(=O)c2cc(-c3cc(Cl)ccc3C)n[nH]2)cn1 returned TDP1 cell CPT 23µM*, IL-1B inflam inh -16 and DT40 TDP1 no CPT inconclusive.
For CCOc1ccccc1Nc1cc2n(c(=O)n1)CCc1cc(OC)c(OC)cc1-2 the results were MCF10A rerep 24%, Chronic BCR inh inconclusive, TDP1 cell CPT inconclusive, IL-1B inflam inh -21, DT40 TDP1 no CPT 15µM* and SW480 rereplic -1%.
For Clc1ccc(OCCOCCNCc2ccccc2)cc1Cl the results were MCF10A rerep 28%, Chronic BCR inh inconclusive, TDP1 cell CPT 16µM*, IL-1B inflam inh -26, DT40 TDP1 no CPT 18µM* and SW480 rereplic -3%.
Screening CCOCCCN(C(=O)CCC(=O)Nc1cc(C)on1)C(C(=O)NC(C)(C)C)c1ccccc1Cl (configuration not stated) returned MCF10A rerep -1%, Chronic BCR inh 9%, TDP1 cell CPT -3%, IL-1B inflam inh -6, DT40 TDP1 no CPT -22% and SW480 rereplic -3%.
Screening CC(C)c1cn(CC[C@@H]2CC[C@@H](NC(=O)C3CCCCC3)[C@@H](CO)O2)nn1 returned TDP1 cell CPT -16%, IL-1B inflam inh 60 and DT40 TDP1 no CPT 0%.
Screening CC(=O)NCCNc1ncnc2ccc(-c3ccc(C(=O)N(C)C)cc3)cc12 returned TDP1 cell CPT 5% and DT40 TDP1 no CPT -5%.
Screening Cc1cc(N2CCN(C)CC2)nc2ccc(NC(=S)NCCCN3CCN(C)CC3)cc12 returned MCF10A rerep -1%, Chronic BCR inh inconclusive, TDP1 cell CPT inconclusive, IL-1B inflam inh -25, DT40 TDP1 no CPT inconclusive and SW480 rereplic 10%.
For COc1cccc(N2CCN(c3c4c(nc5ncnn35)CCC4)CC2)c1 the results were MCF10A rerep 4%, Chronic BCR inh -8%, TDP1 cell CPT inconclusive, IL-1B inflam inh -14, DT40 TDP1 no CPT 16µM* and SW480 rereplic -1%.
`COCCCNC(=O)CC1C[C@H](C(=O)N2CCOCC2)[C@@]2(C)c3[nH]c4ccc(OC)cc4c3CCN2C1=O` (some centres not stated) gave MCF10A rerep -4%, Chronic BCR inh 8%, TDP1 cell CPT inconclusive, IL-1B inflam inh 11, DT40 TDP1 no CPT -4% and SW480 rereplic inconclusive.
Screening COc1ccc(N(CC(=O)NCc2ccccc2OC)S(=O)(=O)c2ccc(C)cc2)cc1Cl returned MCF10A rerep 5%, Chronic BCR inh inconclusive, TDP1 cell CPT inconclusive, IL-1B inflam inh 0, DT40 TDP1 no CPT inconclusive and SW480 rereplic 4%.
Screening O=C(NCC(c1cccs1)S(=O)(=O)c1cccs1)c1ccc(Cl)cc1 (configuration not stated) returned Chronic BCR inh -4%, TDP1 cell CPT inconclusive and DT40 TDP1 no CPT 18µM*.
Screening COc1ccc(N2CCN(C(=O)CSc3nnc4c(C)cc5cc(C)ccc5n34)CC2)cc1 returned MCF10A rerep -3%, Chronic BCR inh 2%, TDP1 cell CPT inconclusive, IL-1B inflam inh -15, DT40 TDP1 no CPT inconclusive and SW480 rereplic -5%.
Screening O=C(NNC(=O)c1ccccc1O)c1ccc(Cl)cc1 returned MCF10A rerep 9%, Chronic BCR inh inconclusive, TDP1 cell CPT 18µM*, IL-1B inflam inh 243, DT40 TDP1 no CPT 16µM* and SW480 rereplic inconclusive.
